The record followed here is the supplement of paper PMC9135407.

This assay concerns primary human hepatic stellate cells (donor 1). Kind of assay: scaled lipid accumulation score (0 = DMSO-like, 1 = nortriptyline-like); higher = stronger HSC inactivation (lipid re-accumulation), active = hit call of the paper. Conditions: 48 h.
Setting [1] is: library stock concentration: 3.33 mM.
The mark [2] stands for this setting: library stock concentration: 10 mM.
The mark [3] stands for this setting: library stock concentration: 1 mM.
Where [4] appears, read: library stock concentration: 80 uM.
Setting [5] is: library stock concentration: 400 uM.
The mark [6] stands for this setting: library stock concentration: 2 mM.

Values joined by “and” are separate entries in the source; they are usually repeats but may differ in a detail not shown here. Equal values may be shown once. Where a name gives a salt, the structure may show the parent alone. The campaign covered roughly 5,800 compounds. About 620 (11%) showed activity. The entries come from a sample that favours actives as a whole. Unmarked numbers belong to inactive results.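 How the source made its calls: active = score above a cut-off or among the top three wells of a plate; in these data no inactive exceeds 0.85.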 A value given as a limit tells only on which side of the number the result lay.

`Cn1nc2c3c(cccc31)C(=O)c1ccccc1-2` [JNK Inhibitor, Negative Control]: the “scaled lipid accumulation score” value under setting [1] was ≤ 0.
`Cc1ccc2nc(NC(=O)CSc3nc4c(c(=O)n3-c3ccccc3)SCC4)sc2c1`: the “scaled lipid accumulation score” value is, setting by setting: under setting [1], ≤ 0; under setting [2], 0.76.
As to `COc1ccc(CNc2nc(N(CCO)CCO)nc3c2ncn3C(C)C)cc1` [Cdk2 Inhibitor III], under setting [1], the “scaled lipid accumulation score” value is 0.067.
For the compound `CCCCCCCC/C=C\CCCCCCCCCCCCCC(=O)NCCS(=O)(=O)O` [N-Nervonoyl Taurine], the “scaled lipid accumulation score” value under setting [3] was 0.028.
For the compound `CCCCC[C@H](O)/C=C/[C@H]1CC[C@@H](O)[C@@H]1CCCCCCC(=O)O` [11-deoxy Prostaglandin F1.beta.], under setting [3], the “scaled lipid accumulation score” value is ≤ 0.
As to `CCCCCCCCCC(=O)CC(=O)N[C@H]1CCOC1=O` [N-3-oxo-dodecanoyl-L-Homoserine lactone], the “scaled lipid accumulation score” value under setting [3] was 0.017.
In the case of `COc1cc2ncc(-c3ccccc3)nc2cc1OC` [Tyrphostin AG 1296], the “scaled lipid accumulation score” value runs as follows: under setting [1], ≤ -0.009; under setting [2], ≤ 0.
In the case of `COc1cc2ncc(-c3ccccc3)nc2cc1OC`, the “scaled lipid accumulation score” value under setting [1] is ≤ 0 and the “scaled lipid accumulation score” value (library stock concentration: 18.8 mM) is 0.096.
For `COc1cc2c(cc1OC)-c1cc3nc4ccccc4nc3n1C(C)(C)C2`, the “scaled lipid accumulation score” value under setting [2] was 0.923 (active).
The same measure, in the same setting: with `CN(CCO)CC(O)Cn1cnc2c1c(=O)n(C)c(=O)n2C` (stereo not drawn) the figure was ≤ 0.
As for `c1([C@]2(C(=O)OC)c3c(c4c(cccc4)[nH]3)CN(CC5C2)CC(CC)=C5)cc6c(N(C)[C@]7([H])[C@]6(CC8)[C@]([H])(N89)[C@@](CC)(C=CC9)[C@@H](OC(=O)C)[C@]7(O)C(=O)OC)cc1OC.C(=O)(O)[C@H](O)[C@@H](O)C(=O)O.C(=O)(O)[C@H](O)` (stereo partly drawn) [Vinorelbine Tartrate], the “scaled lipid accumulation score” value is 1.26 (active) under setting [1] and 0.863 (active) under setting [2].
With `CCC1=C[C@H]2CN(C1)Cc1c([nH]c3ccccc13)[C@@](C(=O)OC)(c1cc3c(cc1OC)N(C)[C@H]1[C@@](O)(C(=O)OC)[C@H](OC(C)=O)[C@]4(CC)C=CCN5CC[C@]31[C@@H]54)C2.O=C(O)C(O)C(O)C(=O)O`, under setting [2], the “scaled lipid accumulation score” value is 1.52 (active).
`CCC1=C[C@@H]2CN(C1)Cc1c([nH]c3ccccc13)[C@@](C(=O)OC)(c1cc3c(cc1OC)N(C)[C@H]1[C@@](O)(C(=O)OC)[C@H](OC(C)=O)[C@]4(CC)C=CCN5CC[C@]31[C@@H]54)C2` [Vinorelbine]: the “scaled lipid accumulation score” value (library stock concentration: 2.6 mM) is 0.75.
Consider `COc1ccc2c(c1)c(CC(=O)O)c(C)n2Cc1ccc(Cl)cc1` [1-(4-Chlorobenzyl)-5-methoxy-2-methylindole-3-acetic acid], for which the “scaled lipid accumulation score” value under setting [2] is 0.078.
`Nc1ccccc1S(N)(=O)=O` [2-Aminobenzenesulfonamide]: the “scaled lipid accumulation score” value was ≤ 0.
Regarding `Cc1cccc(C#Cc2ccccc2)n1` [MPEP hydrochloride], under setting [2], the “scaled lipid accumulation score” value was 0.053.
With `NS(=O)(=O)C#Cc1ccccc1` [Pifithrin-mu], the “scaled lipid accumulation score” value under setting [2] is 1.02 (active).
In the case of `Cc1cccc(C#Cc2ccccc2)n1`, the “scaled lipid accumulation score” value under setting [1] was ≤ 0 and the “scaled lipid accumulation score” value under setting [2] is 0.052.
On to `NS(=O)(=O)C#Cc1ccccc1` [Pifithrin->m], for which, under setting [2], the “scaled lipid accumulation score” value is 1.46 (active).
Still for that read-out and setting: then `Cc1cccc(C#Cc2ccccc2)n1` [6-Methyl-2-(phenylethynyl)pyridine hydrochloride], with ≤ -0.034.
With `FC(F)(F)c1ccc(/C=C\c2cc(Cl)cc(Cl)c2)cc1`, the “scaled lipid accumulation score” value under setting [3] was ≤ 0.
For `CCCCC/C=C\C/C=C\C/C=C\C/C=C\CCCC(=O)C(F)(F)F` [Arachidonyl Trifluoromethyl Ketone], the “scaled lipid accumulation score” value under setting [3] was ≤ 0.
In the case of `CCCCCCCCCCCC#CC#CC#CC#CC(=O)O` [Eicosatetraynoic Acid], the “scaled lipid accumulation score” value under setting [3] is ≤ 0.
Take `COc1cc(OC)c(/C=C/S(=O)(=O)Cc2ccc(OC)c(NCC(=O)O)c2)c(OC)c1`: the “scaled lipid accumulation score” value under setting [4] was ≤ -0.016; the “scaled lipid accumulation score” value under setting [5] was ≤ -0.016; the “scaled lipid accumulation score” value under setting [6] was 0.096; the “scaled lipid accumulation score” value under setting [1] was 0.068; the “scaled lipid accumulation score” value under setting [2] was 0.138 and 0.063.
Consider `CC(C)NCC(O)COc1ccc(CC(N)=O)cc1` (racemic) [(RS)-Atenolol], for which the “scaled lipid accumulation score” value under setting [2] was 0.043.
The same measure, in the same setting: with `CN1CCC(NC(=O)C2=CC(=C3C(O)=CC(=O)C=C3Oc3ccc([N+](=O)[O-])cc3)ON2)CC1` the figure was 0.976 (active).
With `COc1ccc2c(c1)C(=O)N(CCc1ccc(S(=O)(=O)NC(=O)NC3CCCCC3)cc1)C(=O)C2(C)C` [Gliquidone], the “scaled lipid accumulation score” value is ≤ 0.
Consider `CN1CCC(NC(=O)c2cc(-c3c(O)cc(O)cc3Oc3ccc([N+](=O)[O-])cc3)on2)CC1`, for which the “scaled lipid accumulation score” value under setting [1] is 0.756.
Turning to `CCCCCC=CCC=CCC=CCC=CCCCC(=O)OCC(O)CO` (stereo not drawn) [1-Arachidonoyl Glycerol], the “scaled lipid accumulation score” value under setting [3] was 0.012.
`CCCCC/C=C\C[C@H](O)/C=C/C=C\C/C=C\CCCC(=O)O`: under “library stock concentration: 100 uM”, the “scaled lipid accumulation score” value was ≤ -0.021.
With `Cc1cc2c(OCC(CNC(C)(C)C)OC(=O)c3ccccc3)cccc2[nH]1` (stereo not drawn) [Bopindolol malonate], the “scaled lipid accumulation score” value (library stock concentration: 5.3 mM) was ≤ -0.006.
With `COc1cc(/C=C/C(=O)O)ccc1O` [Ferulic Acid], the “scaled lipid accumulation score” value by setting is: under setting [1], ≤ 0; under setting [2], ≤ 0.
Turning to `COc1ccc(/C=C\c2cc(OC)c(OC)c(OC)c2)cc1O` [Combrestatin A4], the “scaled lipid accumulation score” value under setting [3] is 0.237 (active).
Turning to `COc1cc(/C=C/C(=O)O)ccc1O` [Ferulic acid], the “scaled lipid accumulation score” value under setting [2] was ≤ 0.
As for `COc1cc(/C=C/C(N)=O)cc(OC)c1OC`, the “scaled lipid accumulation score” value under setting [2] was 0.006.
Same read-out and setting: then `Nc1[nH]nc2nc3ccccc3nc12`, with ≤ -0.006.
Consider `CC(C)[C@H](N)C(=O)OCC(CO)OCn1cnc2c(=O)[nH]c(N)nc21` (stereo partly drawn) [Valganciclovir HCl], for which the “scaled lipid accumulation score” value was ≤ 0 under setting [1] and 0.028 under setting [2].
For the compound `COC(=O)C(Cc1ccc(OCCn2c(=O)sc3cc(C(=O)c4ccccc4)ccc32)cc1)C(=O)OC`, the “scaled lipid accumulation score” value under setting [2] was ≤ 0.
As for `CCCCN(CC)c1nc(C)nc2c1c(C)cn2-c1c(C)cc(C)cc1C`, the “scaled lipid accumulation score” value under setting [2] is 0.047.
`Cc1ccc(NC(=O)c2ccc(CN3CCN(C)CC3)cc2)cc1Nc1nc(-c2cccnc2)cs1` [Masitinib (AB1010)]: the “scaled lipid accumulation score” value under setting [1] was 1.13 (active) and the “scaled lipid accumulation score” value under setting [2] is 0.856 (active).
On to `Cc1ccc(NC(=O)c2ccc(CN3CCN(C)CC3)cc2)cc1Nc1nc(-c2cccnc2)cs1` [Masitinib] [listing 1 of 2 here], for which the “scaled lipid accumulation score” value runs as follows: under setting [4], ≤ -0.009; under setting [5], 0.153; under setting [6], 0.121.
Turning to `Cc1ccc(NC(=O)c2ccc(CN3CCN(C)CC3)cc2)cc1Nc1nc(-c2cccnc2)cs1` [Masitinib (AB1010, Masivet) (10 mM)], under setting [2], the “scaled lipid accumulation score” value is 0.755.
In the case of `Cc1ccc(NC(=O)c2ccc(CN3CCN(C)CC3)cc2)cc1Nc1nc(-c2cccnc2)cs1` [Masitinib (AB1010, Masivet) (2 mM)], the “scaled lipid accumulation score” value under setting [6] is 1.37 (active).
On to `Cc1ccc(NC(=O)c2ccc(CN3CCN(C)CC3)cc2)cc1Nc1nc(-c2cccnc2)cs1` [Masitinib] [listing 2 of 2 here], for which the “scaled lipid accumulation score” value under setting [2] was 1.07 (active).
Regarding `Cc1cc(C)c(-c2csc(NC(=O)c3ccccc3)n2)c(C)c1`, the “scaled lipid accumulation score” value reads like this: under setting [1], ≤ -0.009; under setting [2], 0.033.
Take `Cc1ccc(NC(=O)c2ccc(CN3CCN(C)CC3)cc2)cc1Nc1nc(-c2cccnc2)cs1` [Masitinib (AB1010, Masivet) (0.4 mM)]: under setting [5], the “scaled lipid accumulation score” value is 0.487.
For the compound `Cc1ccc(-c2csc(NC(=O)c3ccccc3)n2)c(C)c1`, the “scaled lipid accumulation score” value was ≤ -0.009 under setting [1] and ≤ 0 under setting [2].
